# Paper PMC11995724, “Antibiotic target discovery by integrated phenotypic and activity-based profiling of electrophilic fragments” (Cell chemical biology, 2025)
# Screen size: about 3,200 compounds; about 110 (3.4%) showed an effect of 50% or more. This is one part of a sample in which strong results are shown more often than they occur.
# Tested on: T1, V. cholerae SAD30
# T1 construct: SAD30
# Parameters: species or system S. aureus MSSA476 (TSB) or V. cholerae SAD30 (LB); 384-well bacterial growth screen at 25 uM, OD600 relative to DMSO control
# Settings: relative growth, OD600, LB; 25 µM; inhibitor
row,SMILES,% of control remaining [%]
1,"O=C(CCl)N1CCCCc2ccc([N+](=O)[O-])cc21 [5-I18, 2-chloro-1-(8-nitro-2,3,4,5-tetrahydro-1H-1-benzazepin-1-yl)ethan-1-one]",94.3154
2,"N#CC(=Cc1cc2c(cc1[N+](=O)[O-])OCO2)C(=O)NC1CCCCC1 [8-F22, 2-cyano-N-cyclohexyl-3-(6-nitro-1,3-dioxaindan-5-yl)prop-2-enamide]",83.6846
3,"C=CC(=O)N1CCCCC1c1nc2ccccc2n1C (stereo not shown) [3-F04, 1-[2-(1-methyl-1H-1,3-benzodiazol-2-yl)piperidin-1-yl]prop-2-en-1-one]",96.3242
4,"O=C(CCl)c1ccc(Cl)c(Cl)c1 [10-L16, 2-chloro-1-(3,4-dichlorophenyl)ethan-1-one]",0
5,"Cc1ccc(S(=O)(=O)NC2CN(C(=O)CCl)C2)cc1 [5-E07, N-[1-(2-chloroacetyl)azetidin-3-yl]-4-methylbenzene-1-sulfonamide]",95.6604
6,"C=CC(=O)N1CCC(C(=O)NCCC2(O)CCCOC2)CC1 (stereo not drawn) [2-B04, N-[2-(3-hydroxyoxan-3-yl)ethyl]-1-(prop-2-enoyl)piperidine-4-carboxamide]",101.004
7,"Cc1cc(F)c(C(=O)CCl)cc1F [10-L19, 2-chloro-1-(2,5-difluoro-4-methylphenyl)ethan-1-one]",32.7294
8,"O=C(CCl)c1cc(Cl)sc1Cl [10-D16, 2-chloro-1-(2,5-dichlorothiophen-3-yl)ethan-1-one]",21.5079
9,"CC(NC(=O)CCl)C(=O)N1CCS(=O)(=O)CC1 (stereo not shown) [5-K14, 2-chloro-N-[1-(1,1-dioxo-1lambda6-thiomorpholin-4-yl)-1-oxopropan-2-yl]acetamide]",88.7675
10,"Cc1cc(C(=O)CCl)c(C)n1-c1ccccc1 [10-L20, 2-chloro-1-(2,5-dimethyl-1-phenyl-1H-pyrrol-3-yl)ethan-1-one]",100.682
11,"C=CC(=O)N(C)CC(=O)NCc1c(O)nnc(C)c1C [2-I20, N-({[(3-hydroxy-5,6-dimethylpyridazin-4-yl)methyl]carbamoyl}methyl)-N-methylprop-2-enamide]",95.9085
12,"C=CC(=O)N1Cc2ccccc2C[C@@H]1C(=O)NC1CC1 [2-G06, (3R)-N-cyclopropyl-2-(prop-2-enoyl)-1,2,3,4-tetrahydroisoquinoline-3-carboxamide]",95.7541
13,"C=CC(=O)Nc1cc(C)nn1-c1ccccc1F [2-C15, N-[1-(2-fluorophenyl)-3-methyl-1H-pyrazol-5-yl]prop-2-enamide]",95.1365
14,"COc1ccc(C=C(C#N)C(=O)Nc2c(C)cccc2C)cc1OC [8-A17, 2-cyano-3-(3,4-dimethoxyphenyl)-N-(2,6-dimethylphenyl)prop-2-enamide]",86.6757
15,"O=C1C=CC(=O)N1CCc1ccc(F)cc1 [10-C21, 1-[2-(4-fluorophenyl)ethyl]-2,5-dihydro-1H-pyrrole-2,5-dione]",34.7555
16,"CC(Cl)C(=O)Nc1ccccc1C#N (stereo not shown) [6-A11, 2-chloro-N-(2-cyanophenyl)propanamide]",96.0091
17,"O=C(CCl)c1c(-c2ccc(F)cc2)[nH]c2ccccc12 [10-P04, 2-chloro-1-[2-(4-fluorophenyl)-1H-indol-3-yl]ethan-1-one]",95.8504
18,"Cc1cc(C)c(C(=O)CCl)c(C)c1 [10-C08, 2-chloro-1-(2,4,6-trimethylphenyl)ethan-1-one]",98.9675
19,"O=C(CCl)Cc1ccc(F)c(F)c1 [10-O17, 1-chloro-3-(3,4-difluorophenyl)propan-2-one]",19.3259
20,"CC(=O)NCCc1cc(C(=O)CCl)ccc1F [10-O05, N-{2-[5-(2-chloroacetyl)-2-fluorophenyl]ethyl}acetamide]",118.138
21,"O=C(CCl)Cc1c(F)cccc1F [10-O15, 1-chloro-3-(2,6-difluorophenyl)propan-2-one]",99.7467
22,"O=C(CCl)Cc1c(Cl)cccc1Cl [10-K15, 1-chloro-3-(2,6-dichlorophenyl)propan-2-one]",45.6653
23,"COc1ccc(-n2c(C)c(C)c(C#N)c2NC(=O)CCl)cc1 [4-F20, 2-chloro-N-[3-cyano-1-(4-methoxyphenyl)-4,5-dimethyl-1H-pyrrol-2-yl]acetamide]",105.413
24,"O=C(O)C(c1ccccc1)N1C(=O)C=CC1=O (stereo not shown) [10-E21, 2-(2,5-dioxo-2,5-dihydro-1H-pyrrol-1-yl)-2-phenylacetic acid]",103.487
25,"O=C(CCl)Nc1cc(C(F)(F)F)ccc1Cl [4-J04, 2-chloro-N-[2-chloro-5-(trifluoromethyl)phenyl]acetamide]",111.106

row,SMILES,% of control remaining [%]
1,"C=CC(=O)Nc1ccc(C(N)=O)nc1OC [1-E18, 6-methoxy-5-(prop-2-enamido)pyridine-2-carboxamide]",89.6861
2,"CN(C)S(=O)(=O)c1cccc(NC(=O)CCl)c1 [4-J08, 2-chloro-N-[3-(dimethylsulfamoyl)phenyl]acetamide]",94.3714
3,"C=CCNC(=O)C(C#N)=Cc1ccc(C)s1 [9-F05, 2-cyano-3-(5-methylthiophen-2-yl)-N-(prop-2-en-1-yl)prop-2-enamide]",77.8382
4,"N#Cc1ccc(OC2CN(C(=O)CCl)C2)cc1 [5-K07, 4-{[1-(2-chloroacetyl)azetidin-3-yl]oxy}benzonitrile]",141.893
5,"CS(=O)(=O)c1ccc(CNC(=O)CCl)cc1 [6-O12, 2-chloro-N-[(4-methanesulfonylphenyl)methyl]acetamide]",95.2507
6,"C=CC(=O)N1CCC(C(=O)Nc2ccccc2NS(C)(=O)=O)CC1 [3-C06, N-(2-methanesulfonamidophenyl)-1-(prop-2-enoyl)piperidine-4-carboxamide]",107.793
7,"C=CC(=O)NCCc1nc(C)cs1 [2-D05, N-[2-(4-methyl-1,3-thiazol-2-yl)ethyl]prop-2-enamide]",94.8278
8,"CN(c1ccc(C(=O)CCl)cc1)S(C)(=O)=O [10-F19, N-[4-(2-chloroacetyl)phenyl]-N-methylmethanesulfonamide]",14.0269
9,"Cl.O=C(CCl)Nc1ccccn1 [5-B14, 2-chloro-N-(pyridin-2-yl)acetamide hydrochloride]",98.0141
10,"Cn1c(=O)oc2cc(C(=O)CCl)ccc21 [10-F07, 6-(2-chloroacetyl)-3-methyl-2,3-dihydro-1,3-benzoxazol-2-one]",44.886
11,"CC(Cl)C(=O)N1CCN(Cc2ccc3ccccc3n2)CC1 (stereo not drawn) [7-A15, 2-chloro-1-{4-[(quinolin-2-yl)methyl]piperazin-1-yl}propan-1-one]",80.0925
12,"Cc1ccc(C=C(C#N)C(=O)Nc2ccccc2C)cc1 [8-G16, 2-cyano-N-(2-methylphenyl)-3-(4-methylphenyl)prop-2-enamide]",72.8076
13,"COc1ccc(C(=O)CCl)c(OC)c1 [10-G18, 2-chloro-1-(2,4-dimethoxyphenyl)ethan-1-one]",111.748
14,"C[C@H]1CN(C(=O)CCl)CCN1C(=O)c1cscn1 [5-L05, 2-chloro-1-[(3S)-3-methyl-4-(1,3-thiazole-4-carbonyl)piperazin-1-yl]ethan-1-one]",86.0775
15,"N#CC(=Cc1cc2ccccc2o1)C(=O)NCc1ccco1 [9-O08, 3-(1-benzofuran-2-yl)-2-cyano-N-[(furan-2-yl)methyl]prop-2-enamide]",80.4215
16,"CC(C)NC(=O)C(C#N)=Cc1cccs1 [8-H15, 2-cyano-N-(propan-2-yl)-3-(thiophen-2-yl)prop-2-enamide]",71.0401
17,"COc1ccccc1CN1C(=O)C=CC1=O [10-P21, 1-[(2-methoxyphenyl)methyl]-2,5-dihydro-1H-pyrrole-2,5-dione]",42.8599
18,"Cc1ccc(F)cc1NC(=O)CCl [4-O03, 2-chloro-N-(5-fluoro-2-methylphenyl)acetamide]",106.103
19,"N#CC(=Cc1ccccc1OC(F)F)C(=O)Nc1ccccc1Cl [9-M21, N-(2-chlorophenyl)-2-cyano-3-[2-(difluoromethoxy)phenyl]prop-2-enamide]",89.5309
20,"CC(NC(=O)CCl)c1cn(-c2ccccc2)nn1 (stereo not drawn) [5-O06, 2-chloro-N-[1-(1-phenyl-1H-1,2,3-triazol-4-yl)ethyl]acetamide]",103.73
21,"COc1cc(Cl)c(C)cc1N1C(=O)C=CC1=O [10-B15, 1-(4-chloro-2-methoxy-5-methylphenyl)-2,5-dihydro-1H-pyrrole-2,5-dione]",23.534
22,"COc1ccc(-c2nn(-c3ccccc3)cc2C=C(C#N)C(N)=O)cc1 [8-L16, 2-cyano-3-[3-(4-methoxyphenyl)-1-phenyl-1H-pyrazol-4-yl]prop-2-enamide]",71.7199
23,"O=C(CCl)N1CCC1c1cccc(F)c1 (stereo not shown) [5-K10, 2-chloro-1-[2-(3-fluorophenyl)azetidin-1-yl]ethan-1-one]",86.5819
24,"O=C(CCl)c1c[nH]c2ccccc12 [10-B05, 2-chloro-1-(1H-indol-3-yl)ethan-1-one]",108.475
